Reference: PubChem BioAssay (NCATS)
Results filed as inconclusive are left out. Activity calls are given as the source filed them. Unless noted, calls come from the whole dose curve; as a rule, active = well fitted curve in the direction sought with a large enough effect; inconclusive = small, poorly fitted or top-dose-only effect, or another doubt; inactive = no such curve, though single readings can be large; an effect the other way counts as inactive or inconclusive.

How the values were obtained:
[1] = Confirmation and Secondary Assay for Modulators of Hemoglobin Beta Chain Splicing at IVS2 705 locus (AID 930);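 note: GFP fluorescence per well restored by corrected splicing of the IVS2-705 intron in EGFP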; note: potency is the fitted concentration of half-maximal effect
How it was run: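 HeLa EGFP-705 reporter; 500 cells/well, o/n 37C 5% CO2; cpd 2 d; 488 ex/500-520 em laser scan; total peak GFP intensity/well. Ref: 500 nM […] antisense PNA.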

[2] = target: Muscarinic acetylcholine receptor M1 (Rattus norvegicus) (UniProt P08482); experiment: qHTS Assay for Antagonists of Acetylcholine Muscarinic M1 Receptor: Kinetic Measurement of Intracellular Calcium Response (AID 943);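 note: Fluo-4 calcium signal as peak divided by basal fluorescence over 4 min; series mostly up to about 35 µM; nearly all actives have a fitted effect of over 75% in size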
Muscarinic acetylcholine receptor M1 (Rattus norvegicus), sequence (P08482 whole entry, looked up): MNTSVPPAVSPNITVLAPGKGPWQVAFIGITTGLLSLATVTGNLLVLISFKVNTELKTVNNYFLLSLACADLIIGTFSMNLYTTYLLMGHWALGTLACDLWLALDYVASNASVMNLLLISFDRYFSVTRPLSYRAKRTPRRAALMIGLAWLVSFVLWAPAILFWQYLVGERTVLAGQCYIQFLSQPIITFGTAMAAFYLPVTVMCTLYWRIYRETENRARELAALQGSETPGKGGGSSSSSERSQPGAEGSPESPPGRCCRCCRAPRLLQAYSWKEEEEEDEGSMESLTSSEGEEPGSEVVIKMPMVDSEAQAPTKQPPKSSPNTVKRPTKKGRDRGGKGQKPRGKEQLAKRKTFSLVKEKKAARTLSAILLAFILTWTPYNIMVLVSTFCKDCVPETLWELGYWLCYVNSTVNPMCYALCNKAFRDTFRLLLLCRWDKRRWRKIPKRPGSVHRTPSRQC
How it was run: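 Antagonism is measured as inhibition of the carbachol-evoked calcium rise in CHO cells transfected with rat M1. Cells are dye-loaded, exposed to compound for 10 min, then stimulated with 100 nM carbachol (EC80).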

[3] = target: Muscarinic acetylcholine receptor M1 (Rattus norvegicus) (UniProt P08482); experiment: qHTS Assay for Antagonists of Acetylcholine Muscarinic M1 Receptor: Measurement of IP-One Response (AID 944); note: nearly all actives have a fitted effect of over 75% in size
How it was run: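 Antagonist mode with rat M1 receptor transfected into CHO cells. Compound is added first for 10 min, carbachol at its EC80 follows for 30 min, and lysis reagents then allow TR-FRET detection of accumulated IP1.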

[4] = target: Pyruvate kinase (Leishmania mexicana) (UniProt Q27686); experiment: qHTS Validation Assay for Inhibitors of Leishmania Mexicana Pyruvate Kinase (AID 945)
Pyruvate kinase (Leishmania mexicana), sequence (Q27686 2-499 E452W): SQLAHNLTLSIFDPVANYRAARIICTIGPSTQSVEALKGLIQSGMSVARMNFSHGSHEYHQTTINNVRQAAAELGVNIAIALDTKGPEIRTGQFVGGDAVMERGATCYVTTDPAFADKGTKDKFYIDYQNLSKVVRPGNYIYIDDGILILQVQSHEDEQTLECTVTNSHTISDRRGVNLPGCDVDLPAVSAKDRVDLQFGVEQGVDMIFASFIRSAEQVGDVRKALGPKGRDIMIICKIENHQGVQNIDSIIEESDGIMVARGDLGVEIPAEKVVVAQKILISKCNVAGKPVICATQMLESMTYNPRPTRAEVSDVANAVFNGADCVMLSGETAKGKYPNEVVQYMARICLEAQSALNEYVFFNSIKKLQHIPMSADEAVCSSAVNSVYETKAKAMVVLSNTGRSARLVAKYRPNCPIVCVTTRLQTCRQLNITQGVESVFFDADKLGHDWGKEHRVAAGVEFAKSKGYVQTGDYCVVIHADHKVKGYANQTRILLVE
How it was run: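 Substrate mix (0.5 mM PEP, 0.1 mM ADP, 7 mM MgCl2, 50 mM KCl, pH 7.2 imidazole) received compound by pin tool, then 0.2 nM LmPYK E451W. After 1 h at room temperature, PKLight was added and luminescence measured.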

[5] = target: Pyruvate kinase PKM (Homo sapiens) (UniProt P14618); experiment: qHTS Assay for Activators of Human Muscle Pyruvate Kinase (AID 954; active = well fitted curve in the direction sought with a large enough effect, not every such curve was filed as active)
Pyruvate kinase PKM (Homo sapiens), sequence (P14618 whole entry, looked up): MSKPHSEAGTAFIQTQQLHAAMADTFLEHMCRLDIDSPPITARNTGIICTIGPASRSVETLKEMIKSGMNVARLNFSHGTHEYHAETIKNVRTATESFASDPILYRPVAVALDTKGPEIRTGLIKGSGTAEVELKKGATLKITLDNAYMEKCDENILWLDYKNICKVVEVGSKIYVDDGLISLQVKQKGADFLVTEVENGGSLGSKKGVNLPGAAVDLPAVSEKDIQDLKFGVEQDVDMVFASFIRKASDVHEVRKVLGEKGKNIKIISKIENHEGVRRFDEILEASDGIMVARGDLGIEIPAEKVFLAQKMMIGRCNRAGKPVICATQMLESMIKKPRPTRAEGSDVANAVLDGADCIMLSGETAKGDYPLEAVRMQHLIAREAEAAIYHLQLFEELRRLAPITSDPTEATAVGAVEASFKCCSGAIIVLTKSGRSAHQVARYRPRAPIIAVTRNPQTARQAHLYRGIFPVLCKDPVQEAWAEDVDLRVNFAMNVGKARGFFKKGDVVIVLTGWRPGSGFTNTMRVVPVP
How it was run: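 ATP production by PKM2 detected via luciferase luminescence after 1 h room-temperature reaction (0.1 nM enzyme, PEP at Km 0.5 mM, ADP 0.1 mM, pH 7.2 imidazole buffer). Inhibition scaled to no-enzyme control; activation referenced to 0.3 nM enzyme wells.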

[6] = MultiTox-Fluor Cytotoxicity Assay - LYMP1-001 - Dead Cells (AID 946)
How it was run: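 Cytotoxicity as increased dead-cell protease fluorescence (bis-AAF-R110, 485/520 nm), read 60 min after MultiTox-Fluor reagent. Human lymphoblastoid line exposed 16 h; Hill-fitted AC50, with DMSO as 0% and 15 uM tetraoctylammonium bromide as 100%.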

[7] = MultiTox-Fluor Cytotoxicity Assay - LYMP1-001 - Live Cells (AID 947)
[8] = Cell Viability - LYMP1-002 - Assay at 16 hr (AID 948)
How it was run: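 Seed 2500 LYMP1-002 cells per well in complete medium and hold 5 hr at 37 C. Add compound across a concentration series and incubate 16 hr at 37 C. Add CellTiter-Glo, wait 30 min at room temperature, read luminescence.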

[9] = MultiTox-Fluor Cytotoxicity Assay - LYMP1-002 - Dead Cells (AID 960); note: nearly all actives have a fitted effect of over 60% in size
How it was run: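 Cells were plated, rested 5 hr, then treated with compound dilution series for 16 hr at 37 C. After adding substrate reagent and 60 min at room temperature, dead-cell protease fluorescence gave concentration-response curves fitted by the Hill equation.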

[10] = MultiTox-Fluor Cytotoxicity Assay - LYMP1-003 - Dead Cells (AID 961); note: nearly all actives have a fitted effect of over 70% in size
How it was run: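 Dead-cell protease release, detected as bis-AAF-R110 fluorescence at 485/520 nm, was measured in LYMP1-003 cells after 16 h compound treatment at 37 C. AC50 values came from Hill-modeled qHTS curves normalized to DMSO (0%) and 15 uM tetraoctylammonium bromide (100%).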

[11] = MultiTox-Fluor Cytotoxicity Assay - LYMP1-003 - Live Cells (AID 962);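 note: cells exposed to compound for 16 hours at 37 °C; cytotoxic hits lower the live-cell protease signal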
How it was run: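 Acute cytotoxicity is scored as a drop in live-cell protease activity in human lymphoblastoid LYMP1-003 cells after 16 hr compound exposure at 37 C. AC50 values come from Hill-equation modelling of concentration-response data.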

[12] = Cell Viability - LYMP1-003 - Assay at 24 hr (AID 963)
How it was run: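 Cytotoxicity is scored as a concentration-dependent fall in ATP-linked luciferase signal in human lymphoblastoid LYMP1-003 cells treated 24 hr at 37 C in complete culture medium.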

[13] = Cell Viability - LYMP1-003 - Assay at 40 hr (AID 964); note: series mostly up to about 92 µM; nearly all actives have a fitted effect of over 60% in size
How it was run: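 Luminescent ATP signal (CellTiter-Glo) served as the viability read-out after 40 hr compound treatment of human lymphoblastoid LYMP1-003 cells at 37 C. Decreases in ATP were fitted with the Hill equation to give AC50.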

[14] = Cell Viability - LYMP2-003 (AID 965);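 note: cells exposed to compounds for 24 h before reading; nearly all actives have a fitted effect of over 50% in size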
How it was run: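 Seed 2500 lymphoblastoid cells/well; incubate 5 hr, 37 C; add compounds; incubate 24 hr, 37 C; add CellTiter-Glo, 30 min RT; read luminescence. AC50 from Hill fit.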

[15] = Cell Viability - LYMP2-004 (AID 966); note: nearly all actives have a fitted effect of over 65% in size
How it was run: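 qHTS cytotoxicity: human lymphoblastoid line, 24 hr compound treatment, 37 C, complete medium. Viability read as cellular ATP via luciferase luminescence; tetraoctylammonium bromide served as positive control.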

[16] = Cell Viability - LYMP2-005 (AID 967);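 note: series mostly up to about 92 µM; cells exposed to compound for 24 h at 37 °C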
How it was run: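 Acute cytotoxicity is scored as a concentration-dependent drop in intracellular ATP in human lymphoblastoid LYMP2-005 cells after 24 h compound treatment. ATP is quantified by luciferase luminescence, and AC50 is derived by Hill-equation modelling.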

[17] = Cell Viability - LYMP2-009 (AID 968);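 note: series mostly up to about 92 µM; cells exposed to compound for 24 h at 37 °C; nearly all actives have a fitted effect of over 55% in size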
[18] = Cell Viability - LYMP2-011 (AID 969); note: nearly all actives have a fitted effect of over 60% in size
How it was run: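 In this qHTS cytotoxicity format, compounds are tested across concentrations on human lymphoblastoid cells in complete medium for 24 hours at 37 C. Viability is taken as cellular ATP measured by luciferase luminescence.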

[19] = Cell Viability - LYMP2-013 (AID 970);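 note: series mostly up to about 92 µM; cells exposed to compound for 24 h at 37 °C; nearly all actives have a fitted effect of over 55% in size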
How it was run: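 Cytotoxicity is scored as a concentration-dependent drop in intracellular ATP in human lymphoblastoid cells after 24 hr compound exposure at 37 C. ATP is quantified by luciferase luminescence, and AC50 values come from Hill-equation modeling.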

[20] = Cell Viability - LYMP2-015 (AID 971); note: nearly all actives have a fitted effect of over 55% in size
How it was run: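 Cells are seeded at 2500 per well and incubated 5 hr at 37 C. Compounds are added across a concentration series for 24 hr at 37 C. CellTiter-Glo is added, and luminescence is read after 30 min at room temperature.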

Measured: Potency

O=C(CCCCCCCCCCCCC1CCCC1)Nc1ccc(S(=O)(=O)c2ccc(NC(=O)CCCCCCCCCCCCC3CCCC3)cc2)cc1
inactive: [1]

O=C(O)CCC(=O)c1ccc(-c2ccccc2)cc1
inactive: [1]

Cc1cc(C)c(NC(=O)C[C@H](CC(=O)O)c2cccc3ccccc23)c(C(=O)N2CCC3(CCCC3)CC2)c1
inactive: [2] | [3] | [4] | [5]

C=CC(C)(O)CC/C=C(\C)CCC=C(C)C (stereo not given)
inactive: [1]

Cc1cccc(C)c1NC(=O)C1CCCCN1C (stereo not given)
inactive: [1]

CC[C@H]1OC(=O)[C@H](C)[C@@H](O[C@H]2C[C@@](C)(OC)[C@@H](O)[C@H](C)O2)C(C)[C@@H](O[C@@H]2O[C@H](C)C[C@H](N(C)C)[C@@H]2O)[C@](C)(OC)C[C@@H](C)C(=O)[C@H](C)[C@@H](O)[C@]1(C)O (stereo not given in full)
inactive: [1]

NCC(O)CC(=O)O (stereo not given)
inactive: [1]

CCCc1nc(C(C)(C)O)c(C(=O)OCc2oc(=O)oc2C)n1Cc1ccc(-c2ccccc2-c2nn[nH]n2)cc1
inactive: [1]

CC1CCC(NC(=O)N(CCCl)N=O)CC1 (stereo not given)
inactive: [1]

O=C1c2ccccc2C(=O)c2c1ccc(O)c2O
inactive: [1]

N#Cc1ccc2c(c1)N(CCCN1CCC(O)CC1)c1ccccc1S2
inactive: [1]

O=C(O)[C@H]1C(=CCO)O[C@H]2CC(=O)N12
inactive: [1]

Nc1nccs1
inactive: [1] | [6] | [7] | [8] | [9] | [10] | [11] | [12] | [13] | [14] | [15] | [16] | [17] | [18] | [19] | [20]

C[C@@](Cc1ccc(O)c(O)c1)(NN)C(=O)O
inactive: [4] | [5]

CC(=O)N=c1sc(S(N)(=O)=O)nn1C
inactive: [1]

COc1cc(S(C)=O)ccc1-c1nc2ncccc2[nH]1 (stereo not given)
inactive: [1]

CN1CCc2c(c3ccccc3n2Cc2ccccc2)C1
inactive: [1]

OCC(O)CO
inactive: [6] | [7] | [8] | [9] | [10] | [11] | [12] | [13] | [14] | [15] | [16] | [17] | [18] | [19] | [20]

CC(=O)Oc1cccc(C(=O)O)c1OC(C)=O
inactive: [1]

CC(=O)Nc1ccc(OC(=O)c2ccccc2O)cc1
inactive: [1]

NC(N)=O
inactive: [1] | [6] | [7] | [8] | [9] | [10] | [11] | [12] | [13] | [14] | [15] | [16] | [17] | [18] | [19] | [20]

Nc1ncnc2c1ncn2[C@H]1CC[C@@H](CO)O1
inactive: [1] | [6] | [7] | [8] | [9] | [10] | [11] | [12] | [13] | [14] | [15] | [16] | [17] | [18] | [19] | [20]

CO
inactive: [6] | [7] | [8] | [9] | [10] | [11] | [12] | [13] | [14] | [15] | [16] | [17] | [18] | [19] | [20]

Nc1ccc(N=Nc2ccccc2)c(N)n1
active: [1] 20 µM
inactive: [6] | [7] | [8] | [9] | [10] | [11] | [12] | [13] | [14] | [15] | [16] | [17] | [18] | [19] | [20]

CC(=O)Oc1cccc2c1C(=O)c1c(OC(C)=O)cc(C(=O)O)cc1C2=O
inactive: [1]

CC(C)c1nc(N(C)S(C)(=O)=O)nc(-c2ccc(F)cc2)c1/C=C/C(O)CC(O)CC(=O)O (stereo not given)
inactive: [1]

OC[C@H]1O[C@@H]2O[C@H]3[C@H](O)[C@@H](O)[C@@H](O[C@H]4[C@H](O)[C@@H](O)[C@@H](O[C@H]5[C@H](O)[C@@H](O)[C@@H](O[C@H]6[C@H](O)[C@@H](O)[C@@H](O[C@H]7[C@H](O)[C@@H](O)[C@@H](O[C@H]1[C@H](O)[C@H]2O)O[C@@H]7CO)O[C@@H]6CO)O[C@@H]5CO)O[C@@H]4CO)O[C@@H]3CO
inactive: [6] | [7] | [8] | [9] | [10] | [11] | [12] | [13] | [14] | [15] | [16] | [17] | [18] | [19] | [20]

CC1CCCC(C)N1NC(=O)c1ccc(Cl)c(S(N)(=O)=O)c1 (stereo not given)
inactive: [1]

CCOC(=O)C1=C(COCCN)NC(C)=C(C(=O)OC)C1c1ccccc1Cl (stereo not given)
inactive: [1]
